Measurements from PubChem BioAssay (NCATS).
Results filed as inconclusive are left out. Active and inactive are the calls of the source. Calls follow the shape of the dose curve; as a rule, active = well fitted cell-killing curve with a large enough effect; inconclusive = small, poorly fitted or top-dose-only effect, or effect the other way; inactive = no such curve, though single readings can be large or run the other way.

Experiment: Viability qHTS for spleen associated tyrosine kinase inhibitor (SYKi) naive MV4-11 cells (AID 1963823); also: nearly all actives have a fitted effect of over 40% in size
Settings: MV4-11 AML viability, CellTiter-Glo luminescence, 72 h; series mostly up to 45 µM
Summary of the method: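 Viability of MV4-11 AML cells lacking prior SYK inhibitor exposure is scored by CellTiter-Glo luminescence following 72 hr compound incubation at 37 C, 5% CO2, seeded at 500 cells per well.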
Potency is read from the fitted curve at half-maximal effect.

| Structure (SMILES) | Potency | viability (% of control) |
| --- | --- | --- |
| CCOC(=O)Nc1cc(-c2ccc(C)c(NS(C)(=O)=O)c2)nn2c(C)nnc12 | 0.651 µM (active) |  |
| O=C(NCCO)c1cc(C(=O)NCCO)cc(C(=O)NCCO)c1 | inactive |  |
| COc1ccc(/C=C/C(=O)O[C@@H]2[C@@H](O)[C@@H](O)[C@H](O[C@@H]3C=C(CO)[C@H]4[C@H](O[C@@H]5O[C@H](CO)[C@@H](O)[C@H](O)[C@H]5O)OC=C[C@H]43)O[C@H]2C)cc1O | inactive |  |
| CC1CC(O)C2(C)C(C(=O)O)=CCCC2C1(C)CCc1ccoc1 (centres undefined) | inactive |  |
| CC(=O)C=C=C1C(C)(C)CC(O[C@@H]2O[C@H](CO)[C@@H](O)[C@H](O)[C@H]2O)CC1(C)O (some centres undefined) | inactive |  |
| Cc1ccc(NS(=O)(=O)c2cc3c(cc2N[C@@H](C)CO)NC(=O)CC3)cc1C | 20.6 µM (active) |  |
| CC1=CC2/C=C(\C)CCC(O)C/C=C/C(=O)OC23C(=O)NC(CC(C)C)C3C1C (centres undefined) | 8.93 µM (active) |  |
| CC1(C)CC[C@]2(C(=O)O[C@@H]3O[C@H](CO)[C@@H](O)[C@H](O)[C@H]3O)CC[C@]3(C)C(=CCC4[C@@]5(C)CC[C@H](O[C@@H]6O[C@H](C(=O)O)[C@@H](O)[C@H](O)[C@H]6O)C(C)(C)C5CC[C@]43C)C2C1 (some centres undefined) |  | 91.3% [at 9.25 µM] (inactive) |
| C[C@@H]1O[C@@H](O[C@H]2[C@H](O[C@H]3[C@H](O)[C@@H](C(=O)O)O[C@@H](O[C@H]4CC[C@@]5(C)C(CC[C@]6(C)C5CC[C@]57OC[C@@]8(CCC(C)(C)CC85)[C@H](O)C[C@]76C)C4(C)C)[C@@H]3O[C@@H]3O[C@H](CO)[C@@H](O[C@@H]4OC[C@@H](O)[C@H](O)[C@H]4O)[C@H](O)[C@H]3O)O[C@H](CO)[C@H](O)[C@@H]2O)[C@H](O)[C@H](O)[C@H]1O (some centres undefined) |  | 77.6% [at 9.25 µM] (inactive) |
